Screening results: PubChem, Broad Institute
C diff HTS: inhibitors of Clostridium difficile growth; growth activity, negative = inhibition, % at 16 µg/mL (by protocol); actives 0.25% (n = 86,000); AID 1259249; Clostridium difficile clinical isolate growth, OD600, 24 h; active compounds read low;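 active = mean growth activity at or below -80% and every replicate also at or below -80%; inconclusive = mean at or below -80% but some replicate above -80%; inactive = mean growth activity above -80%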
T cruzi growth-1: T. cruzi proliferation inhibition; T. cruzi beta-gal in NIH3T3, GalScreen luminescence, 90 h; inhibition, % at 8.34 µM; actives 5.9% (n = 77,000);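 active = mean inhibition above about 93%, with at least 55% of replicates each passing it, limit read from the data, passing the limit was not always enough; inconclusive = only one of those two conditions holds; inactive = neither condition holds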
Pf Dd2 growth: P. falciparum Dd2 growth inhibition | SYBR Green, 72 h; active compounds read low | activity change, % at 10 µM | actives 2.3% (n = 94,000) | AID 1159554; in the data active = activity change below about -80%; inconclusive = no clear call, values can overlap the other calls
T cruzi growth-2: blocks T. cruzi growth in NIH3T3 host cells | shares compounds with T cruzi growth-1 | T. cruzi beta-gal in NIH3T3, GalScreen luminescence, 90 h | inhibition, % at 8.35 µM | actives 72% (n = 5,600) | AID 651739;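 active = mean replicate inhibition above about 95% and at least 55% of replicates individually reaching it, limit read from the data; inconclusive = only one of the two criteria is met; inactive = neither criterion is met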
T cruzi growth-3: Trypanosoma cruzi proliferation inhibition | shares compounds with T cruzi growth-1 | T. cruzi beta-gal in NIH3T3, GalScreen luminescence, 90 h | inhibition, % at 2.09 µM | actives 21% (n = 5,600);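 active = mean inhibition above about 95%, with at least 55% of replicates also reaching it, limit read from the data; inconclusive = meets just one of the two conditions; inactive = meets neither condition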
NIH3T3 tox: NIH/3T3 (mouse) viability loss. shares compounds with T cruzi growth-1. NIH/3T3 viability, CellTiter-Glo ATP luminescence, 90 h. cytotoxicity (signal decrease), % at 8.35 µM. actives 14% (n = 5,600);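 active = mean signal decrease across replicates above about 35% based on untreated-well scatter, with enough replicates individually passing, limit read from the data; inconclusive = no rule stated though some were filed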
3T3 cytotox 2: kills mouse NIH/3T3 fibroblasts; shares compounds with T cruzi growth-1; NIH/3T3 viability, CellTiter-Glo ATP luminescence, 90 h; inhibition, % at 24.9 µM; actives 56% (n = 5,600); AID 651744;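 active = mean loss of cell viability signal at or above a set limit, and enough replicates individually reaching it; inconclusive = meets only the mean limit or only the replicate share; inactive = meets neither condition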
A number is an active result; 0 = inactive; ? = inconclusive; - = no result given. An excerpt weighted towards active compounds, which were near 6.7% of everything screened.

SMILES | C diff HTS | T cruzi growth-1 | Pf Dd2 growth | T cruzi growth-2 | T cruzi growth-3 | NIH3T3 tox | 3T3 cytotox 2
CN1c2ccc(-c3ccccc3F)cc2[C@@H]2[C@@H](CCN2S(=O)(=O)c2ccc(F)cc2)[C@H]1CO | 0 | 108 | 0 | 111 | 0 | ? | 49
C[C@@H]1CN([C@@H](C)CO)C(=O)c2cccc(NS(=O)(=O)c3cn(C)cn3)c2O[C@H]1CN(C)Cc1ccccc1 | 0 | 0 | 0 | - | - | - | -
C[C@H]1CN([C@@H](C)CO)C(=O)c2cccc(NC(=O)c3nc4ccccc4s3)c2O[C@@H]1CN(C)C(=O)Nc1ccc(F)cc1 | 0 | 0 | 0 | - | - | - | -
Cc1ccccc1S(=O)(=O)N1CC[C@@H]2[C@H](CO)N(C)c3ccc(C#Cc4ccc(F)cc4)cc3[C@@H]21 | 0 | 0 | 0 | - | - | - | -
C[C@@H]1CN([C@H](C)CO)C(=O)c2cc(NC(=O)Cc3cn(C)c4ccccc34)ccc2O[C@H]1CN(C)S(=O)(=O)c1cccs1 | - | 0 | 0 | - | - | - | -
Cc1noc(C)c1NC(=O)Nc1ccc2c(c1)C(=O)N([C@@H](C)CO)C[C@H](C)[C@H](CN(C)C(=O)Nc1ccc(C(F)(F)F)cc1)OCCCC[C@H](C)O2 | 0 | 110 | 0 | 96 | 0 | 0 | 0
C[C@@H]1CN([C@@H](C)CO)C(=O)c2cccc(NC(=O)Nc3cccc4ccccc34)c2O[C@H]1CN(C)C(=O)Nc1ccc(F)cc1 | 0 | 0 | 0 | - | - | - | -
C[C@@H]1CCCCO[C@@H](CN(C)Cc2ccc(C(=O)Nc3ccccc3N)cc2)[C@@H](C)CN([C@H](C)CO)C(=O)c2cc(NS(C)(=O)=O)ccc2O1 | 0 | - | 0 | - | - | - | -
O=C(Nc1ccccc1)N1CCCCN2[C@H](C1)[C@H](c1ccc(C#CC3CC3)cc1)[C@@H]2CO | 0 | 0 | 0 | - | - | - | -
NCC[C@H]1CC[C@H](NC(=O)c2ccccc2F)[C@H](CO)O1 | 0 | 0 | 0 | - | - | - | -
COc1ccccc1-c1ccc([C@@H]2[C@@H](C#N)N(C(=O)C3CCC3)[C@@H]2CO)cc1 | 0 | 98.4 | 0 | 0 | 0 | 0 | 0
C[C@@H]1CN([C@@H](C)CO)C(=O)c2cc(NS(=O)(=O)c3ccccc3)ccc2O[C@@H](C)CCCCO[C@H]1CN(C)S(=O)(=O)c1cn(C)cn1 | 0 | 0 | 0 | - | - | - | -
N#C[C@H]1[C@H](c2ccc(C#CC3CCCC3)cc2)[C@@H](CO)N1S(=O)(=O)c1ccccc1 | 0 | 100.0 | 0 | 95.5 | 99.2 | 0 | 105.7
N#C[C@@H]1[C@@H](c2ccc(-c3ccc(F)cc3)cc2)[C@H](CO)N1c1nc(-c2ccccc2)cs1 | 0 | 103 | 0 | 107 | 0 | 0 | 0
C[C@@H]1CN([C@H](C)CO)C(=O)Cc2cc(NC(=O)CCC(F)(F)F)ccc2O[C@@H]1CN(C)C(=O)Nc1ccc2c(c1)OCO2 | 0 | 0 | 0 | - | - | - | -
C[C@@H]1CN([C@@H](C)CO)S(=O)(=O)c2ccc(C#CCN(C)C)cc2O[C@H]1CN(C)C(=O)c1ccccc1F | 0 | 100.8 | 0 | 108.7 | 0 | 0 | 0
C[C@@H]1CCCCO[C@@H](CN(C)Cc2ccncc2)[C@@H](C)CN([C@H](C)CO)C(=O)c2cc(NC(=O)C3CCCCC3)ccc2O1 | 0 | 0 | - | - | - | - | -
C[C@@H]1CN([C@H](C)CO)C(=O)Cc2cc(NS(=O)(=O)c3ccccc3)ccc2O[C@H]1CN(C)Cc1ccc(C(=O)Nc2ccccc2N)cc1 | 0 | - | 0 | - | - | - | -
O=C(Nc1ccc(Cl)cc1)N[C@@H]1CC[C@@H](CCn2cc(-c3ccccc3F)nn2)O[C@H]1CO | 0 | 105 | 0 | 104 | 0 | 0 | 0
C[C@@H]1CN([C@@H](C)CO)C(=O)c2cccc(NC(=O)C3CCOCC3)c2O[C@@H]1CN(C)C(=O)Nc1cccc2ccccc12 | 0 | 100.1 | 0 | 0 | 0 | 0 | 0
COc1ccccc1-c1cnc2c(c1)C(=O)N([C@@H](C)CO)C[C@@H](C)[C@@H](CN(C)Cc1cccc(F)c1)O2 | 0 | ? | 0 | 0 | 0 | 0 | 52
C[C@@H]1CN([C@H](C)CO)C(=O)Cc2cc(NC(=O)C3CC3)ccc2O[C@@H]1CN(C)Cc1ccc(C(=O)O)cc1 | 0 | 0 | 0 | - | - | - | -
CCCc1cn([C@H]2C[C@@H]3O[C@H](CO)CC[C@@H]3O[C@@H]2CCc2ccc(-c3ccccc3C#N)cc2)nn1 | 0 | - | 0 | - | - | - | -
CC=Cc1ccc2n(c1=O)C[C@@H]1[C@@H](CO)[C@H](C(=O)Nc3ccc(-c4ccccc4)cc3)N(C)[C@H]21 (mixture of isomers) | 0 | 0 | - | - | - | - | -
Cc1ccc(S(=O)(=O)N[C@H]2CC[C@H](CC(=O)N3CCC(Cc4ccccc4)CC3)O[C@@H]2CO)cc1 | 0 | 0 | 0 | - | - | - | -
O=C(C[C@@H]1CC[C@@H](NS(=O)(=O)c2ccc(F)cc2)[C@H](CO)O1)N1CCc2ccccc2C1 | 0 | 104.1 | 0 | 0 | 0 | 0 | 0
O=C(CCN1CCCCC1)N[C@@H]1CC[C@H](CCn2cc(-c3ccc(F)cc3)nn2)O[C@@H]1CO | 0 | 0 | 0 | - | - | - | -
CN(C)C(=O)c1cccc(-c2ccc([C@@H]3[C@H](CO)N4CCCCN(CCC(F)(F)F)C[C@@H]34)cc2)c1 | 0 | 0 | 0 | - | - | - | -
